Reference: the supplement of paper PMC12632987
Whole data set: some 2,300 sequences, median “median log2 fold change of GCK-ALFA target abundance (FLAG IP / Myc IP barcode read proportion)” near 0.095, cut for the lowest 2% near -0.47. Many of the other results were omitted from the sample, so the lowest values are more common in it than they were.

B1: LC3A_3_1411 (protein)
chain: LEERLAATEALLREAGHSEETLAAFRRLVELLLERGAEEEAERVLELVAEAKDISSEDLLAVLEEVIRALEEEGASPEEAVERLEELLRIARAEQEIEEL
B2: LC3A_147_452 (protein)
chain: ATYVITVDVLLRNDPELAERIEEEIKKIGEENGAEVEVEREEIQETPTTTEYFLRVTLKTTDEEKALKALQEVSELLDRTAEEHPESFLGAMISFEKIED
B3: LC3A_28_846 (protein)
chain: SKTEEDIEKALKEAKEAAKKGEPAVIELKVYKGDTEEEIEKIIEALEEIAEILKDLPNQAILINFEEVIDEEHQNKILDKAEEIEKKYPNVTVIIALPEE
B4: LC3A_28_844 (protein)
chain: SKTEKDIKEALERAKRAAEEGKSEVITIKVYKGDTEEEINKIIETLEEIAEILKDLPNQAILIDFEEKIDEEHQNKIIDKAEEIEKKYPNITVIIALPEE
B5: LC3A_28_842 (protein)
chain: SKTEENIKKALAEAKEAAEKGESKVITLKVYKGDTEEEIDKIIETLEEIAEILKDLPNQAIIIEFEEPIDPEHQDKIIDKAEEIEKKYPNITVIIALPEE
B6: LC3A_132_311 (protein)
chain: SEEKYKEIKEELEKKLKEAEKNIKDKEKVEKLLEEIRKLLEEAEEELSPEQVAELYDEVADRLWKLSQKALEAGQEDVALELDAAAIEAASRSLEAEKLI
B7: LC3A_free_46_2418 (protein)
chain: YRGIVEADLLGLTEEQVEEVIERVKEKAKRLEEEYGVKVEVEVEVEKNEDGTYFLRIKVTIEGEDREKVEKAANEVVDLLEKLADEYGAAMIISIEFEEL
B8: LC3A_147_515 (protein)
chain: MYEVDIDILVKREGEEEVLEELEEILEELREEGYEVEVLEKRIEREGDEVFIYVKVLIRAPTPEEAEKAVNRLISRLEELEEKHKDLILGSLISVEKIEP
B9: LC3A_147_484 (protein)
chain: MRVYVDVLVDDEETAEELVRLMEATVEELRAQGIRVELRVEIEEVEPGVYFVEIEVEIEAETEEEEQAAAQRVIDALEAFDEANKDRVLGTLISVEREER
B10: LC3A_132_312 (protein)
chain: MEEKYAEIKARLDALLDEAAANIKDKAKVQALLKEIKALLEEAEKELTPEQVAELYDYVADRLDALSQQALAAGQEDVALDLDAASIEAASRSLEAEKKI
B11: LC3A_free_8_2551 (protein)
chain: NSQEFAEKVSEIIDEAEEKVKKILTENGVDREKRLLLELLFGEIIIEVISLRDKSKEEIAKAAKEGLEEVKEEAESLDEETKAKVNAVIDEAEAKIEALL
B12: LC3A_28_1012 (protein)
chain: MSLIEATKKEAKAAIEEAKKGEDAFLEVTITEEATEEEVKEVLKIIEETAEEISKIPNVKLYVVIDFDGSQEKLDIITDRMEEIEKKYPNVSVVIAYDEK
B13: LC3A_28_1011 (protein)
chain: MSLIEKTKEEAKKAIEEAKKGEDAFLEVEITEEATEEEVKEVLEIIEETAEEISKIENVKLYIVVDFDGDQEKLDLITDGLEEIEEKYPNVSSIIAYDEK
B14: LC3A_28_1147 (protein)
chain: SAEVEAAKKQIDEDAEKDKNEEEVYLNVTITSSMTKEEVEEIMDHVEEVVEKLKDKKKIYVVVTFTEPVSQEVLDTALEKGDEIEKKFPKVDVIVALPEY
B15: LC3A_28_1154 (protein)
chain: SANVEAAKKQIDEDAEKDKDEEEVYLNVTITSEDTVEEAKEIMEHVEEVVEKLKDKKKIYVVITFEEPVSQEVLDTVLEKAEEIEKKFPNVSVIIALPED
B16: LC3A_28_1155 (protein)
chain: SAEVEEAKKLIDEDAERDKDEEEVYLEVKITSSVTVEEAREIMDHVEEVVEKLKDKKKIYVVVTFEEPVSQEVLDEVLRRAEEIEEKFPNVDVIIALPED
B17: LC3A_free_8_2523 (protein)
chain: ASQAFADAAVKILDELEEKLVKLLKEKGASRLDILEAELLVGSIIAEVISLVDESIEAILKSIKEGLEELVEELEEHKEEVTKLANEALKKIEEKAKELK
B18: LC3A_3_1539 (protein)
chain: LEEEIEAALALLREAGASEETLAAFREAAEALLERGYEEALRELIRETRELIDAPSELLLAFFEEVLALVRTSDLSEEELIAEIRRIARTTRNEAEIEEL
B19: LC3A_62_2043 (protein)
chain: MYLATVDVDILAKDEEAAEKIYEEIKKKLEELKKKDPNIKYEVKLDKENKYVSVTVTYEAETLEEAEKKAQEIEDELDEILEKNEDLIKAALISREITKL

target: MAP1LC3A, Q9H492; experiment: median log2 fold change of GCK-ALFA target abundance (FLAG IP / Myc IP barcode read proportion) (log2 ratio); each designed protein is fused to an ALFA-tag nanobody in HEK293 cells to bring the named protein to FLAG-tagged glucokinase (GCK); Myc marks an untargeted standard; higher = target protein stabilised (more abundant); conditions: target protein: 3xFLAG-MCP-GCK-ALFA reporter; HEK293 landing pad (RPLP)
How it was run: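 An ALFA-nanobody-fused binder library was recombined into HEK293 landing-pad cells and induced with 2 μg mL^−1 doxycycline. Cells were transfected with a plasmid expressing a FLAG-tagged target and a Myc-tagged standard. After 48 h, lysates underwent anti-FLAG and anti-Myc immunoprecipitation, and circular RNA barcodes were reverse transcribed, amplified and sequenced. Target abundance is the per-binder median log2 ratio of FLAG to Myc barcode read proportions. Barcodes needed ≥10^−7 proportion in both replicates, binders ≥3 barcodes per replicate, and a 10^−6 pseudocount was added; the two replicates were pooled.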

Q: For B1, which “median log2 fold change” value is on record?
A: 0.212

Q: How did the “median log2 fold change” value turn out when B2 was run?
A: -0.0647

Q: How did the “median log2 fold change” value turn out when B3 was run?
A: -0.293

Q: With B4 as the binder, how does the “median log2 fold change” value read?
A: -0.471

Q: How did the “median log2 fold change” value turn out when B5 was run?
A: -0.297

Q: B6 was tested. Which “median log2 fold change” value did it give?
A: 0.256

Q: For B7, which “median log2 fold change” value is on record?
A: 0.196

Q: Which “median log2 fold change” value does the source give for B8 here?
A: -0.205

Q: For B9, which “median log2 fold change” value is on record?
A: -0.559

Q: B10 was tested. Which “median log2 fold change” value did it give?
A: 0.361

Q: Which “median log2 fold change” value does the source give for B11 here?
A: -0.172

Q: For B12, which “median log2 fold change” value is on record?
A: -0.527

Q: With B13 as the binder, how does the “median log2 fold change” value read?
A: -0.21

Q: For B14, which “median log2 fold change” value is on record?
A: -0.475

Q: For B15, which “median log2 fold change” value is on record?
A: -0.142

Q: How did the “median log2 fold change” value turn out when B16 was run?
A: -0.446

Q: With B17 as the binder, how does the “median log2 fold change” value read?
A: -0.0394

Q: How did the “median log2 fold change” value turn out when B18 was run?
A: 0.318

Q: With B19 as the binder, how does the “median log2 fold change” value read?
A: 0.16
